About 8,600 (12%) of roughly 69,000 compounds showed an effect of 50% or more. The sample holds strong results, similar compounds and a random draw of the others, so the mix is not that of the screen.
Each molecule was assayed on Plasmodium berghei (assay: Screen against P. berghei liver stage (PbLuc), transformed with Luciferase, at 10uM). Conditions: tested at 10 uM.
Format: functional, HepG2

| SMILES | INHIBITION [%] |
| --- | --- |
| CC(C)(C)NC(=O)CNc1ncccn1 | -1.85 |
| c1csc(CN2Cc3nccn3CC(Cn3cncn3)C2)c1 (configuration not stated) | -22.1 |
| Cc1nc(-c2cc(C(=O)N3CCCN(C)CC3)c3ccccn23)cn1C | 21.7 |
| Cc1ccc(-c2nc(CCNC(=O)NC3CCC(O)CC3)co2)cc1 (configuration not stated) | 68.8 |
| Cn1cccc1C(=O)N[C@@H]1CN(Cc2ccsc2)[C@@H]2COC[C@@H]21 | -37.4 |
| COCCN1CCO[C@H]2CCN(C(=O)c3cccs3)CC[C@@H]21 | -18.3 |
| COCCN(C)C[C@@H]1CN(C(=O)c2c(F)ccc(OC)c2F)C[C@@H]1CO | 84.4 |
| Cc1oncc1C(=O)NCc1cc(=O)n2c(n1)CN(C(C)C)CCC2 | 35.4 |
| Cc1ccccc1C(=O)N1C[C@@H](O)[C@H](N2CCOCC2)C1 | 33.25 |
| COc1ccc(CC(=O)N2CCC3(CC2)CCN(CC(C)C)C3=O)cc1 | 35.8 |
| COc1ccc(-c2nnc(SC(C)C(N)=O)[nH]2)c(OC)c1 (configuration not stated) | 18.3 |
| Cc1c(C)n(-c2ccccn2)c2nc3c(c(N)c12)CCCC3 | 67.1 |
| CC(NC(=O)CCn1cncn1)c1nnc2n1CCCCC2 (configuration not stated) | 39.2 |
| Cc1[nH]nc2ncc(C(=O)N3CCN(CCC(C)C)CC3)cc12 | 23.7 |
| COC(=O)C1CCN(C(=O)c2nnc3ccc(C)cc3n2)CC1 | 49.9 |
| NCCC(Cc1ccccc1)c1ccco1 (configuration not stated) | 36.1 |
| COC[C@]1(O)CCN(c2cc(N3CCOCC3)ncn2)CC1(C)C | 32.3 |
| CNc1cc(N2CCCC2CNCc2cscn2)ncn1 (configuration not stated) | -2.35 |
| NC(=O)Cn1cc(NC(=O)N2CCCCCC2)cn1 | 2.5 |
| CCOC1COC2(CCN(CC3CCOCC3)CC2)C1 (configuration not stated) | 31.2 |
| O=C(Nc1ccccc1F)c1nn(C2CCS(=O)(=O)C2)c2c1CCCC2 (configuration not stated) | 85.5 |
| Cc1ccc(S(=O)(=O)N2C[C@H]3C[C@H](NC(=O)c4ccnn4C)[C@H]3C2)cc1 | 77.9 |
| CNc1cc(C)nc(N2C[C@@H](C(=O)O)[C@H](C3CC3)C2)n1 | 38.6 |

| SMILES | INHIBITION [%] |
| --- | --- |
| CS(=O)(=O)N[C@H]1CN(CCOCc2ccccc2)C[C@@H]1C1CC1 | 15 |
| Cc1nnc(C(C)N2CCN(Cc3ccc(C(F)(F)F)cc3)CC2)o1 (configuration not stated) | -43.5 |
| Cc1c(COC(C)C)cccc1NC(=O)N1CCC(N2CCCC2)C1 (configuration not stated) | 36.3 |
| COc1ccccc1CN1CCC2(CC1)CC(Oc1ccccn1)CO2 (configuration not stated) | 14.2 |
| c1ccc(OCCNC2=NCCCN2)cc1 | 77.9 |
| CO[C@H]1CCN(C(=O)c2ccc3[nH]nnc3c2)C[C@@]12CCCO2 | 5.34 |
| CNC(=O)CN1CCOC(c2cccc(N)n2)C1 (configuration not stated) | -5.8 |
| CCc1[nH]c2c(CNc3cnccn3)cc(F)cc2c1C | 56.3 |
| c1ccc(CN2CCCn3nnc(COc4ccccn4)c3C2)nc1 | 24.9 |
| CC(C)N1CCC(Nc2ccn(Cc3ccccn3)n2)C1=O (configuration not stated) | 38.7 |
| CN(C)C(=O)CN1CCC2(CC1)COc1ccccc1S(=O)(=O)N(C)C2 | 17.4 |
| CCCC(=O)N1CCC(c2ncc3c(n2)CCNC3)CC1 | -28.6 |
| CCCn1ccnc1CN1CCCC1c1ccccn1 (configuration not stated) | 56.7 |
| Cc1n[nH]c2ncc(CNC3CCN(Cc4ccccn4)CC3)cc12 | -20.6 |
| COc1ccccc1CC(=O)NS(=O)(=O)c1ccc(C#N)cc1 | 15.6 |
| CCC(C)NC(=O)Nc1ccc(CN2CCOC2=O)cc1 (configuration not stated) | 29 |
| Cn1cc(CN2CCCC(CCCc3ccccn3)(C(N)=O)C2)cn1 (configuration not stated) | 20.8 |
| Cc1nc(Nc2ccc(Cl)cn2)sc1C(=O)NC(C)C | -86.5 |
| CO[C@H]1CN(C(=O)OC(C)(C)C)CC1NCc1cc[nH]c1 (some centres not stated) | 38.7 |
| COCCN1CCC(Cc2cnc(-c3ccccc3C(=O)O)cn2)CC1 | 53 |
| COc1ccc(CNc2ncc(-c3cc(C)no3)c(C(C)C)n2)cc1 | -5.71 |
| Cc1cc(C)n(CC2CCCN2C(=O)c2ccnc(N(C)C)c2)n1 (configuration not stated) | 3.73 |
| Cc1nn(C)c(C)c1CCC(=O)N(C)Cc1ccc2nsnc2c1 | -18.3 |

| SMILES | INHIBITION [%] |
| --- | --- |
| Cc1nc(CNC(C)c2ccc(OCC(=O)NC3CC3)cc2)cs1 (configuration not stated) | 33.7 |
| CSc1ncc(C(=O)N(C)C(C)Cc2ccccn2)cn1 (configuration not stated) | -1.16 |
| COCCN(C)C(C)c1cccc(S(N)(=O)=O)c1 (configuration not stated) | -29.8 |
| COCC1CN(C(=O)COc2ccccc2)Cc2ncn(C)c21 (configuration not stated) | 51.2 |
| O=C(NCCCn1nc2ccccn2c1=O)Nc1ccccc1Cl | 7.12 |
| Cc1c(F)cc(C(=O)O)cc1S(=O)(=O)Nc1ccc(C#N)cc1 | 14.55 |
| CC1CN(CC(=O)N2CCOCC2)CCN1Cc1nccn1C (configuration not stated) | 20.915 |
| Fc1cccnc1Oc1cc(F)c(CN2CCCC2)c(F)c1 | 9.84 |
| CC(NC(=O)N1CCC(c2ccccc2)CC1)c1nncn1C (configuration not stated) | 13.3 |
| Cn1cc(-c2cnc(N3CCOCC3)nc2)cc1C(=O)NCCO | 35.8 |
| Cc1nnc(SCC(=O)NCC(c2ccccc2Cl)N(C)C)s1 (configuration not stated) | -18.5 |
| CC(=O)N(C)Cc1cccc(NC(=O)CCCc2nc(C(C)C)no2)c1 | -32.9 |
| Cc1cnn(CC2CCCN2C(=O)CCCc2nc(C)no2)c1 (configuration not stated) | -45.8 |
| Cc1cccc2nc(C(=O)N3CCCC[C@]4(C)NC(=O)CC[C@H]34)cn12 | 22 |
| Cc1csc2cc(C(=O)NC3CCCC3)cnc12 | -76.5 |
| Cc1oncc1C(=O)N1CC2CC1(C(=O)N1CCCC1)C2 | -15.9 |
| CSc1ncnc(NCc2ccco2)c1C#N | 9 |
| CC(=O)N1CCN(CCOc2ccc(F)cc2)CC(C(N)=O)C1 (configuration not stated) | 12.3 |
| CN(C)c1cncc(C2CCN(CC3(O)CCCCC3)CC2)n1 | 37.6 |
| c1cnnc(-c2noc(CCN3CCCO3)n2)c1 | -8.51 |
| COC1(CNC(=O)c2ccc(F)c(F)c2)CCSC1 (configuration not stated) | 29.6 |
| CCOc1ccccc1CNS(=O)(=O)c1ccc2c(c1)CCCC(=O)N2 | 19.4 |
| Nc1c(Cl)cnn1C1CCN(Cc2ccccc2)C1 (configuration not stated) | 37.7 |

| SMILES | INHIBITION [%] |
| --- | --- |
| O=C(c1ccc(F)cc1F)N(CC(F)(F)F)C1CCOCC1 | 3.04 |
| O=C(c1ccc(Br)o1)N1CCN(Cc2ccc(F)cc2)CC1 | 62.5 |
| CC(C)(C)NC(=O)N1CCC(Oc2ccc(C(F)(F)F)cn2)CC1 | 86.3 |
| N#Cc1cccnc1NCCNC(=O)N1CCCC(N2CCCC2)C1 (configuration not stated) | 24.6 |
| COc1ccccc1OCC(=O)NS(=O)(=O)c1ccc(F)cc1F | 63.3 |
| CC1(C)CN(Cc2csc(CS(C)(=O)=O)n2)Cc2ccccc21 | 60.8 |
| COCCC1COC2(CCN(C(=O)c3ccsc3)CC2)C1 (configuration not stated) | 57.9 |
| CC(=O)N1N=C(c2ccccc2)OC1C(=O)N(C)CCc1ccccc1 (configuration not stated) | 38.2 |
| Cc1nccn1CCC1CCN(c2ncccn2)CC1 | 48.5 |
| COc1ccc(OC)c(C(=O)N2CCC(Nc3cccnc3)CC2)c1 | -5.08 |
| N#CCCSc1nnc(Cc2ccccc2F)o1 | 20.5 |
| Cc1cccc(CN2CCCn3c(nnc3Cn3cccn3)C2)n1 | -23 |
| O=C1CC2(CCN(c3nccc(-c4cc(C(=O)O)ccn4)n3)CC2)CN1 | 64.9 |
| Cc1cc(N(C)CC2COc3ccccc3O2)nc(C)n1 (configuration not stated) | 83.5 |
| Cn1nccc1-c1nc2c(cc1C(=O)O)CCN(C(=O)C1CC1)CC2 | 72.3 |
| COc1ccc(C(=O)N2CC(=O)N(CC3CC3)CC(O)C2)cc1 (configuration not stated) | 42.7 |
| Cc1ccc(C(=O)N2CCC3(CCCN(c4ccc(C)nn4)C3)C2)cn1 (configuration not stated) | 18.6 |
| O=C(c1ccsc1)N1CCC2(CCN2Cc2ccc(F)cc2)C1 (configuration not stated) | -7.7 |
| O=C(CC1CCCC1)N1CCN2C[C@@H](CO)[C@H](c3ccccc3)[C@H]2C1 | -16.4 |
| C[C@H]1C[C@H]2CN(C(=O)CC3CC3)CC[C@H]2O1 | 1.94 |
| O=S(=O)(Cc1ccccc1)NCc1ccco1 | 11.5 |
| COc1cc2nc3n(c(=O)c2cc1OC)CCN(C(=O)C1CC1)CC3 | 35.2 |
| CN(Cc1ccc(N2CCCCC2)cc1)Cc1noc(C(C)(C)C)n1 | 78.5 |

| SMILES | INHIBITION [%] |
| --- | --- |
| Cc1ccc2nc(CN(C)Cc3n[nH]c4c3CCCCC4)[nH]c2c1C | 69.6 |
| CCN(Cc1cccnc1)CC1(C)Cc2c(N)nc(N)nc2O1 (configuration not stated) | 4.57 |
| O=C(NCc1cccnc1)[C@H]1C[C@@H]2CCN(c3ccncn3)C[C@H]2O1 | 48 |
| CN(C)C(=O)CO[C@H]1CN(Cc2ccc(F)cc2)[C@@H]2CCCO[C@H]12 | 25.1 |
| COc1ccc2cc(NC(=O)CCCNc3ncccn3)cnc2c1 | 46.1 |
| COc1ccc(C[C@H]2CN(C(=O)c3ccncc3)CC[C@@H]2OC)cc1 | 34.1 |
| Cc1cc(C)c2cc(CNCc3ccco3)c3nn(C)c(=O)n3c2c1 | 60.4 |
| OCCOCc1nnn2c1CN(c1ncccn1)CCC2 | 43.8 |
| O=C(NCCCOc1cccnc1)c1cn(Cc2ccccc2F)nn1 | 12.9 |
| CN(C)S(=O)(=O)N1CCC[C@]2(C[C@@H](Oc3ccccn3)CO2)C1 | -21.3 |
| O=C(NCCN1CCCCCC1=O)c1ccn(-c2ccc(F)cc2)n1 | 13.3 |
| Cc1cc(-c2cnc(N3CCC(C(N)=O)CC3)nc2C(C)C)on1 | 77.1 |
| CNC(=O)CCOC(=O)c1cccc(-n2ccc(C(F)(F)F)n2)c1 | 24.8 |
| COc1ccc(CN2CCO[C@H]3CN(C4CCCC4)CC[C@H]3C2=O)cc1 | 27.7 |
| CN1CCN([C@@H]2CCN(Cc3ccc4cc(F)ccc4n3)C[C@H]2O)CC1 | -13.5 |
| CCC1CN(CC(=O)N2CCN(C(C)=O)CC2)CCN1CCOC (configuration not stated) | 4.52 |
| O=c1cc(Cn2cncn2)nc2n1CCCN(Cc1ccc(F)cc1)C2 | 22.5 |
| N#CC1(NC(=O)c2ccc(F)c(Br)c2)CCSC1 (configuration not stated) | 51.8 |
| Cc1nc(N2CCOCC2)nc2c1CN(CC(=O)N(C)C)CC2 | 16.8 |
| O=S(=O)(c1ccc(F)cc1)N1CCCCC1c1cc[nH]n1 (configuration not stated) | 13 |

Reference: ChEMBL document CHEMBL4513216, “Probing the Open Global Health Chemical Diversity Library for Multistage-Active Starting Points for Next-Generation Antimalarials” (ACS Infect Dis, 2020)
